High-throughput results deposited in PubChem BioAssay by several laboratories.
NCOA1 inh: SRC1 coactivator transcriptional activity inhibitors, primary screen, cell-based, luminescence; Nuclear receptor coactivator 1 (Homo sapiens), Q15788; HEK293 GAL4-SRC1 luciferase reporter; inhibition, % at 3.6 µM; 0.12% of 360,000 active; AID 588354, 2011;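 active = inhibition above the campaign mean plus 3 SD, with each screening campaign given its own cutoff, cut at about 60% in these data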
SRC3 inh: SRC3 coactivator transcriptional activity inhibitors, primary screen, cell-based, luminescence; 0.17% of 360,000 active; inhibition, % at 3.6 µM; HEK293 GAL4-SRC3 luciferase reporter; Nuclear receptor coactivator 3 (Homo sapiens), Q9Y6Q9;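 active = inhibition above a per-campaign cutoff, the mean of all compounds plus 3 SD, cut at about 60% in these data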;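 also: higher means less SRC3-driven luciferase light from the GAL4 reporter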
Target sequence (Q9Y6Q9 whole entry, looked up, the tested form may be a part): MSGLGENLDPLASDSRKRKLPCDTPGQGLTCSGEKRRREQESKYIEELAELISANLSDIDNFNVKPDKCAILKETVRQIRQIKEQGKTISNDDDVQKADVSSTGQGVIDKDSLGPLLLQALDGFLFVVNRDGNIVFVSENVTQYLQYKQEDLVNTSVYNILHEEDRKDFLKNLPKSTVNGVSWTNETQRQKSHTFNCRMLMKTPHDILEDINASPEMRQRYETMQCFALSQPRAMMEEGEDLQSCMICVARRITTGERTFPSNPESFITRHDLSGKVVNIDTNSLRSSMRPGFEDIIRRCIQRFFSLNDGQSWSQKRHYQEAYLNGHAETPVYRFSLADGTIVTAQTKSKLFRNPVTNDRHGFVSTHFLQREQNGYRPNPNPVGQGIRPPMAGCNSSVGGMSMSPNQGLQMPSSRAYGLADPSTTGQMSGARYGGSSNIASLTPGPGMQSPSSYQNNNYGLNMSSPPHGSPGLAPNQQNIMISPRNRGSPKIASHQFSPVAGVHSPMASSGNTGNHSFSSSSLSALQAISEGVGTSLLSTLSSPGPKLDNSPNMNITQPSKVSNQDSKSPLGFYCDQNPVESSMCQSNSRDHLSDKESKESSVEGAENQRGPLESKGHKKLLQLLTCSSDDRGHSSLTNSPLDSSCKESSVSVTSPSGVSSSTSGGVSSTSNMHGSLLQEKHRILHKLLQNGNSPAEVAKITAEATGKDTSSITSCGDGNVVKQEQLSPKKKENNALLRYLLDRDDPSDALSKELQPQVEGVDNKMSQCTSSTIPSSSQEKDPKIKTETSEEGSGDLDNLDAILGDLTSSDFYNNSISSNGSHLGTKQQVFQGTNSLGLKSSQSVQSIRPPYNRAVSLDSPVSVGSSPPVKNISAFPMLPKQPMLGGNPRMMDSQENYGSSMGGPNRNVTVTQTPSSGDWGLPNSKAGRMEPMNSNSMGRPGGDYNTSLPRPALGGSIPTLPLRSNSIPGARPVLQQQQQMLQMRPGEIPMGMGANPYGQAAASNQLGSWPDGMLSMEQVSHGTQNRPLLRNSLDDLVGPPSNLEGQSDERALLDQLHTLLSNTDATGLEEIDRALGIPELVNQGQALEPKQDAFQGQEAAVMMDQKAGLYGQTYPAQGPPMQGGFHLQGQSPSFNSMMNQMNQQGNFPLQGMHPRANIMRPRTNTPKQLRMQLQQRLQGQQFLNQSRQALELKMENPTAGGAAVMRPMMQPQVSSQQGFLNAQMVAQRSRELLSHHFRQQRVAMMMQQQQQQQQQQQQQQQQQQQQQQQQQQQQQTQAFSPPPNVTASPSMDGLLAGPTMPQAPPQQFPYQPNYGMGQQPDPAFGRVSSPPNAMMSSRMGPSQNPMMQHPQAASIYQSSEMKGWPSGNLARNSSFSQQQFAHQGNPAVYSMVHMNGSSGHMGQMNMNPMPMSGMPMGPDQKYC
SRC2 inh: inhibition of GAL4-SRC2 driven luciferase reporter, primary screen, SRC2 inhibitor project, cell-based, luminescence; 0.17% of 370,000 active; HEK293 GAL4-SRC2 luciferase reporter; inhibition, % at 9 µM; AID 651957, 2012;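 active = inhibition above the mean inhibition of all tested compounds plus 3 SD, set per campaign, cut at about 52% in these data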
LRH-1 inv ag: LRH-1 (NR5A2) inverse agonists, primary screen, cell-based, luminescence, HEK293T, StAR-luciferase reporter. LRH-1 transfected, 24 h. inhibition, % at 3.6 µM. AID 602396, 2012. 0.13% of 360,000 active. Nuclear receptor subfamily 5 group A member 2 (Homo sapiens), O00482;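 active = inhibition above the mean inhibition of all tested compounds plus 3 SD, cut at about 73% in these data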
Gli-Sufu block: Gli-Sufu pathway antagonists, primary screen, luciferase luminescence, Sufu-KO-LIGHT cells, uHTS | Sufu-KO-LIGHT fibroblasts, Gli luciferase reporter luminescence | inhibition, % at 5 µM | 0.74% of 340,000 active;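 active = inhibition above about 55%, limit read from the data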
NR2F2 inh: NR2F2 transcriptional activity inhibitors, primary screen, cell-based, luciferase reporter, HEK293T, luminescence | COUP transcription factor 2 (Homo sapiens), P24468 | HEK293T NGFI-A luciferase reporter | inhibition, % at 8.6 µM | 0.7% of 370,000 active;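 active = inhibition above a per-plate cutoff, mean inhibition of test wells between control levels plus 3 SD, cut at about 38% in these data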;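 also: cells cotransfected with COUP-TFII expression vector driving the NGFI-A reporter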
VP16 Luc counter: Gal4-VP16 luciferase reporter inhibitors, counter-screen for COUP-TFII antagonist project, cell-based, luminescence, HEK293; 25% of 2,500 active; inhibition, % at 8.5 µM; shares compounds with NR2F2 inh; in the data active = inhibition above about 13%
NR2F2 inh conf: NR2F2 transcriptional activity inhibitors, confirmation, cell-based, luciferase reporter, HEK293, triplicate. shares compounds with NR2F2 inh. HEK293 NGFI-A luciferase reporter, luminescence. inhibition, % at 8.5 µM. 45% of 2,500 active. AID 687008, 2013;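 active = mean inhibition over three repeats above a set limit taken from the earlier primary screen, cut at about 38% in these data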
Each line names hits and unclear results; the compound was inactive in the other large screens (follow-up assays come after a bar, where shown). The list is not random: actives were taken first. Their share in the collection is about 1.2%.

CC(C)C(Sc1nc(-c2ccccc2)cc(-c2ccccc2)c1C#N)C(=O)O (stereo not drawn)	NR2F2 inh 38 | VP16 Luc counter inactive | NR2F2 inh conf inactive
COC(=O)[C@]12C[C@H](CC(=O)NCC3CCCCC3)C(=O)N(CCC3=CCCCC3)C1=C[C@H](COCc1ccccc1)O[C@@H]2C	none (no result: NCOA1 inh, SRC3 inh, LRH-1 inv ag, Gli-Sufu block)
CC(CNC(=O)c1cc(COc2ccc3ncccc3c2)on1)c1ccccc1 (stereo not drawn)	NR2F2 inh 46 | VP16 Luc counter inactive | NR2F2 inh conf inactive
COC(=O)c1cc2c(c3c4cc(C)ccc4n(S(=O)(=O)c4cccc(C)c4)c13)C(=O)N(Cc1ccc(C(F)(F)F)cc1)C2	none (no result: NCOA1 inh, SRC3 inh, LRH-1 inv ag, Gli-Sufu block)
Fc1ccc(CC2CCN(c3ncnc4sccc34)CC2)cc1	NR2F2 inh 74 (no result: NCOA1 inh, SRC3 inh, SRC2 inh, LRH-1 inv ag, Gli-Sufu block) | VP16 Luc counter inactive | NR2F2 inh conf 54
c1ccc(-c2nc(-c3ccncc3)no2)cc1	none
CCN(C(=O)c1cnc(N2CCN(c3ncccn3)CC2)c2ccccc12)c1cccc(Cl)c1	NR2F2 inh 49.8 | VP16 Luc counter inactive | NR2F2 inh conf inactive
COc1cc(CNCc2ccncc2)cc(Br)c1OCc1ccccc1F	NR2F2 inh 46 | VP16 Luc counter inactive | NR2F2 inh conf inactive
O=[N+]([O-])c1ccc(N=Nc2c(Cl)cc(O)cc2Cl)cc1	NR2F2 inh 64.3 | VP16 Luc counter inactive | NR2F2 inh conf 48.8
CCCC1C(=O)Nc2ccccc2N1C(=O)c1ccc(C(C)(C)C)cc1 (stereo not drawn)	none
O=C(Nc1ccccn1)c1ccc(Cl)c(S(=O)(=O)N2CCc3ccccc32)c1	NR2F2 inh 45 | VP16 Luc counter inactive | NR2F2 inh conf inactive
COc1ccc(Cc2noc(CN3CCN(c4ccc(Cl)cn4)CC3)n2)cc1OC	NR2F2 inh 41 | VP16 Luc counter inactive | NR2F2 inh conf inactive
Clc1cccc(CNc2nnnn2-c2ccccc2)c1	NR2F2 inh 38.8 | VP16 Luc counter inactive | NR2F2 inh conf inactive
C=CCSc1nc2ccccc2n1C(=O)/C=C/c1ccc(OC)c(OC)c1	none
CC(NC(=O)C(NC(=O)OCc1ccccc1)C(C)O)C(=O)OCc1ccccc1 (stereo not drawn)	none (no result: NCOA1 inh, SRC3 inh, LRH-1 inv ag, Gli-Sufu block)
N=C1N(C(=O)OCc2ccccc2)/C(=C\C2=CCCCC2)C(Cc2ccccc2)N1Cc1ccccc1 (stereo not drawn)	none (no result: NCOA1 inh, SRC3 inh, LRH-1 inv ag, Gli-Sufu block)
O=C(O)c1cccc(CSc2nnc(-c3ccc(Cl)cc3)o2)c1	SRC2 inh 54.6, NR2F2 inh 39.6 | VP16 Luc counter 36.6 | NR2F2 inh conf inactive
Cc1ccc(C(=O)Nc2ncc([N+](=O)[O-])s2)cc1	SRC2 inh 62, Gli-Sufu block 60, NR2F2 inh 63 | VP16 Luc counter inactive | NR2F2 inh conf inactive
O=C(NNc1c2ccccc2nc2ccccc12)c1ccccc1O	none
C1=C(CCNc2ncnc3c2[nH]c2ccccc23)CCCC1	Gli-Sufu block 77.9, NR2F2 inh 67.0 | VP16 Luc counter inactive | NR2F2 inh conf 47.9
CCOC(=O)C1CCN(C(c2cccnc2)c2c(NC(=O)c3ccco3)sc(C)c2C)CC1 (stereo not drawn)	NR2F2 inh 69.6 | VP16 Luc counter inactive | NR2F2 inh conf 39.1
COc1cc(C2CC(=O)c3c([nH]c(C(=O)OCCOC(C)C)c3C)C2)cc(OC)c1OC (stereo not drawn)	NR2F2 inh 76 | VP16 Luc counter inactive | NR2F2 inh conf inactive
CCCCCOc1ccc(Br)cc1CSC(=N)N	Gli-Sufu block 66, NR2F2 inh 66 | VP16 Luc counter 16 | NR2F2 inh conf 47
Cc1nn(Cc2ccc(Cl)cc2)c(C)c1NC(=O)c1cc(C(C)C)on1	NR2F2 inh 44.2 | VP16 Luc counter inactive | NR2F2 inh conf inactive
Cc1ccc(/C=N/Nc2ccc(C(=O)O)cc2)s1	NR2F2 inh 41 | VP16 Luc counter inactive | NR2F2 inh conf inactive
Cc1ccc(C2c3c(n[nH]c3C(C)C)C(=O)N2c2ccccc2)cc1 (stereo not drawn)	none (no result: NCOA1 inh, SRC3 inh, LRH-1 inv ag, Gli-Sufu block)
O=C(COCc1ccccc1)N1CCC(Oc2cccnc2)CC1	none (no result: NCOA1 inh, SRC3 inh, LRH-1 inv ag, Gli-Sufu block)
COC(=O)[C@]12C[C@H](CC(=O)NCc3ccc(OC)c(OC)c3)C(=O)N(CCC3=CCCCC3)C1=C[C@H](C(C)C)O[C@@H]2C1CC1	none (no result: NCOA1 inh, SRC3 inh, LRH-1 inv ag, Gli-Sufu block)
COCCNC(=S)N(C)[C@H]1C[C@H]2c3[nH]c4c(-c5ccccc5)cccc4c3CCN2C[C@H]1[C@H](C)O	none (no result: NCOA1 inh, SRC3 inh, LRH-1 inv ag, Gli-Sufu block)
COc1ccc(NC(=O)c2ccc(Cl)c(S(=O)(=O)N3CCc4ccccc4C3)c2)cn1	NR2F2 inh 68 | VP16 Luc counter inactive | NR2F2 inh conf inactive
CCOc1cc(/C=N/Nc2nnc(C)n2N)ccc1O	NR2F2 inh 48.6 | VP16 Luc counter inactive | NR2F2 inh conf inactive
Cc1ccccc1NC(=O)O[C@H]1CC[C@@]23CCCN2C(=O)CCC[C@H]3[C@H]1C	none (no result: NCOA1 inh, SRC3 inh, SRC2 inh, LRH-1 inv ag, Gli-Sufu block)
Cc1ccc(C)c(N2CCN(C(=O)C3CCN(S(=O)(=O)c4c(C)noc4C)CC3)CC2)c1	NR2F2 inh 53.4 | VP16 Luc counter inactive | NR2F2 inh conf inactive
O=S(=O)(c1cccs1)N1CCCc2nc(-c3ccccc3)ccc21	none (no result: NCOA1 inh, SRC3 inh, LRH-1 inv ag, Gli-Sufu block)
Cc1ccc(C(=O)OCC(=O)c2cc(C)n(CC3CCCO3)c2C)cc1 (stereo not drawn)	none
COCC1CCCN(C(=O)c2cc(COc3ccc4ncccc4c3)on2)C1 (stereo not drawn)	Gli-Sufu block 56, NR2F2 inh 67 | VP16 Luc counter inactive | NR2F2 inh conf 60
COc1ccc(NC(=O)C2Cc3c(-c4ccc5c(c4)OCO5)ccnc3O2)cc1OC (stereo not drawn)	NR2F2 inh 66.1 (no result: Gli-Sufu block) | VP16 Luc counter inactive | NR2F2 inh conf 57.3
S=C(NN=C(c1ccccc1)c1ccccn1)N(Cc1ccccn1)Cc1ccccn1	NCOA1 inh 66, SRC3 inh 71, Gli-Sufu block 69, NR2F2 inh 54 | VP16 Luc counter inactive | NR2F2 inh conf 45
CCOC(=O)c1cnc(-n2nc(C)cc2C)nc1Nc1ccc(OC)cc1	none
C[C@H](CO)N1C[C@H](C)[C@@H](CN(C)C(=O)Nc2ccc3c(c2)OCO3)OCc2cn(nn2)CCCC1=O	none (no result: NCOA1 inh, SRC3 inh, LRH-1 inv ag, Gli-Sufu block)
